Assay results: PubChem BioAssay (NCATS)
Inconclusive results are not listed. The source made the active and inactive calls. Unless noted, calls follow the shape of the dose curve; as a rule, active = well fitted curve in the direction sought with a large enough effect; inconclusive = small, poorly fitted or top-dose-only effect, or another doubt; inactive = no such curve, though single readings can be large; an effect the other way counts as inactive or inconclusive.

Assays:
[1] = qHTS to identify inhibitors of the type 1 interferon - major histocompatibility complex class I in skeletal muscle: primary screen against the NCATS Mechanism Interrogation Plate v5.0 (MIPE) Libary (AID 1347411); also: nearly all actives have a fitted effect of over 65% in size; also: potency is read from the fitted curve at half-maximal effect
Summary of the method: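 Luminescence from CRISPR HiBit-tagged endogenous HLA-B in human myoblasts reported MHC class I level after 24 h of IFN-beta (4 ng/ml) plus compound. Compounds ran as 11-point 1:3 series, top 46 uM final.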

[2] = Primary qHTS for inhibitors of nuclear receptor binding SET domain protein 2 (NSD2) in an isogenic RCH-ACV NSD2 p.E1099K mutant (9B) (AID 1645876); also: nearly all actives have a fitted effect of over 70% in size; also: potency is read from the fitted curve at half-maximal effect
[3] = Primary qHTS for inhibitors of nuclear receptor binding SET domain protein 2 (NSD2) in an RCH-ACV wild type WT cells (2C) (AID 1645877); also: nearly all actives have a fitted effect of over 70% in size; also: potency is read from the fitted curve at half-maximal effect
[4] = molecular target: Glutathione peroxidase 1 (Homo sapiens) (UniProt P07203); experiment: Primary qHTS Assay for Inhibitors of Recombinant Selenoprotein Glutathione Peroxidase 1 (GPX1) (AID 1845191); also: nearly all actives have a fitted effect of over 65% in size
Summary of the method: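 GPX1 10 nM, GR 100 nM, GSH 1 mM, NADPH 0.5 mM, CHP 0.5 mM (final). 30-min cpd preincubation, RT. Ex340/Em450 read t=0, t=15 min.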

[5] = molecular target: Phospholipid hydroperoxide glutathione peroxidase GPX4 (Homo sapiens) (UniProt P36969); experiment: Primary qHTS Assay for Inhibitors of Recombinant Selenoprotein Glutathione Peroxidase 4 (GPX4) (AID 1845192); details: outcome: dose series up to 50 µM unless noted; also: nearly all actives have a fitted effect of over 65% in size
Summary of the method: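 qHTS, GR-coupled: GPX4 200 nM + cpd 30 min RT → GSH 1 mM, NADPH 0.5 mM, GR 100 nM → CHP 0.5 mM start; fluor 340/450 at t0 and t15 min; no-enzyme wells as control.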

[6] = qHTS drug screen for cell cycle checkpoint inhibitors in PARPi-resistant BRCA-mutant ovarian cancer cell lines. (AID 1963452; calls by dose curve; also: potency is read from the fitted curve at half-maximal effect); details: PEO1/OlaR viability, CellTiter-Glo luminescence, 96 h; for Z-AUC: stronger effect = lower value
Summary of the method: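 PEO1, PEO4 and PEO1/OlaR ovarian cancer cells, 600 per well, exposed 96 h at 37C to a dilution series. Viability read by CellTiter-Glo luminescence, normalized to DMSO and empty wells; activity summarized as Z-AUC.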

[7] = measured here: PEO1 parental Z-AUC

Glutathione peroxidase 1 (Homo sapiens), sequence (P07203 whole entry, looked up): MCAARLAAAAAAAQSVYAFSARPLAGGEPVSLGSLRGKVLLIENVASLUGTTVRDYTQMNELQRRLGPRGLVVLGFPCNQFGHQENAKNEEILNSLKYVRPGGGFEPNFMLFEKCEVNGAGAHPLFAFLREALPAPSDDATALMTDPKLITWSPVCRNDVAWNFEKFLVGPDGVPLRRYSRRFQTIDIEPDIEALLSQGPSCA
Phospholipid hydroperoxide glutathione peroxidase GPX4 (Homo sapiens), sequence (P36969 whole entry, looked up): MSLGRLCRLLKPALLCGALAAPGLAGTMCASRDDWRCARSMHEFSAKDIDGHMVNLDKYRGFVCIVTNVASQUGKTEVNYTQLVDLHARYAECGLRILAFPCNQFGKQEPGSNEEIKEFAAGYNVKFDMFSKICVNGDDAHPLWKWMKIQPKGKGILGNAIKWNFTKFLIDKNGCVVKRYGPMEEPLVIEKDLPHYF

O=C(CCNC(=O)c1ccc(OC(F)(F)F)cc1)N[C@@H]1CCCc2ccccc21
Potency [1]: inactive
Potency [2]: inactive
Potency [3]: inactive
Potency [4]: inactive
Potency [5]: inactive
Z-AUC [6]: 1.15 (inactive)
Z-AUC [6, 7]: 0.0965
Z-AUC ([6]; measured here: PEO4 Z-AUC): 0.626

N#Cc1ccnc(N2C(=O)CC[C@H]2C(=O)N(c2cncc(F)c2)C(C(=O)NC2CC(F)(F)C2)c2ccccc2Cl)c1 (some centres undefined)
Potency [1]: inactive
Potency [2]: inactive
Potency [3]: inactive
Potency [4]: inactive
Potency [5]: inactive
Z-AUC [6]: 1.6 (inactive)
Z-AUC [6, 7]: 0.937
Z-AUC ([6]; measured here: PEO4 Z-AUC): 1.33

Nc1nc(-c2nn(Cc3ccccc3F)c3ncccc23)ncc1C1CC1
Potency [1]: inactive
Potency [2]: 1180 nM (active)
Potency [3]: 1180 nM (active)
Potency [4]: inactive
Potency [5]: inactive
Z-AUC [6]: 1.67 (inactive)
Z-AUC [6, 7]: 0.865
Z-AUC ([6]; measured here: PEO4 Z-AUC): 1.09

COc1cc(OC)c(/C=C/S(=O)(=O)Cc2ccc(OC)c(OP(=O)(O)O)c2)c(OC)c1
Potency [1]: inactive
Potency [2]: 37.2 nM (active)
Potency [3]: 33.2 nM (active)
Potency [4]: inactive
Potency [5]: inactive
Potency [6]: 49 nM (active)
Z-AUC [6, 7]: -2.04
Z-AUC ([6]; measured here: PEO4 Z-AUC): -2.09

CCNCCS(=O)(=O)NC[C@@]1(c2ccccc2)SC(NC(=O)C(C)(C)C)=NN1C(=O)C(C)(C)C
Potency [1]: inactive
Potency [2]: 9.3 nM (active)
Potency [3]: 7.4 nM (active)
Potency [4]: inactive
Potency [5]: inactive
Potency [6]: 8.7 nM (active)
Z-AUC [6, 7]: -2.33
Z-AUC ([6]; measured here: PEO4 Z-AUC): -2.54

COc1cc2c(Oc3ccc4[nH]c(C)cc4c3F)ccnc2cc1OCC1(N)CC1
Potency [1]: inactive
Potency [2]: 5900 nM (active)
Potency [3]: 3720 nM (active)
Potency [4]: inactive
Potency [5]: inactive
Z-AUC [6]: 0.184 (inactive)
Z-AUC [6, 7]: 0.236
Z-AUC ([6]; measured here: PEO4 Z-AUC): 0.196

CONC(=O)Nc1ccc(-c2sc3c(c2CN(C)Cc2ccccc2)c(=O)n(-c2ccccc2)c(=O)n3Cc2c(F)cccc2F)cc1
Potency [1]: inactive
Potency [2]: inactive
Potency [3]: inactive
Potency [4]: inactive
Potency [5]: inactive
Z-AUC [6]: -0.608 (inactive)
Z-AUC [6, 7]: -0.886
Z-AUC ([6]; measured here: PEO4 Z-AUC): -0.917

CC(C)[C@H]1C(=O)N[C@@H](CCCN=C(N)N)C(=O)NCC(=O)N[C@@H](CC(=O)O)C(=O)N[C@H](Cc2ccccc2)C(=O)N1C
Potency [1]: inactive
Potency [2]: inactive
Potency [3]: inactive
Potency [4]: inactive
Potency [5]: inactive
Z-AUC [6]: -1.37 (inactive)
Z-AUC [6, 7]: -1.22
Z-AUC ([6]; measured here: PEO4 Z-AUC): -0.795

C=CCN1C[C@H](C(=O)N(CCCN(C)C)C(=O)NCC)CC2c3cccc4[nH]cc(c34)C[C@H]21 (some centres undefined)
Potency [1]: inactive
Potency [2]: inactive
Potency [3]: inactive
Potency [4]: inactive
Potency [5]: inactive
Z-AUC [6]: -0.809 (inactive)
Z-AUC [6, 7]: -0.35
Z-AUC ([6]; measured here: PEO4 Z-AUC): -0.259

N=C(N)c1ccc2nc(-c3cc(CC(=O)N[C@@H](CC(=O)O)C(=O)O)cc(-c4cc(S(N)(=O)=O)ccc4O)c3O)[nH]c2c1
Potency [1]: inactive
Potency [2]: inactive
Potency [3]: inactive
Potency [4]: inactive
Potency [5]: inactive
Z-AUC [6]: -0.76 (inactive)
Z-AUC [6, 7]: -0.562
Z-AUC ([6]; measured here: PEO4 Z-AUC): -0.379

Cc1ccc(S(=O)(=O)Nc2cc(-c3ccc(C#N)s3)ccc2C)cc1
Potency [1]: inactive
Potency [2]: 46.8 nM (active)
Potency [3]: 41.7 nM (active)
Potency [4]: inactive
Potency [5]: inactive
Z-AUC [6]: -2.2 (inactive)
Z-AUC [6, 7]: -2.3
Z-AUC ([6]; measured here: PEO4 Z-AUC): -2.13

O=C(NCc1ccc(S(=O)(=O)c2cccc(C(F)(F)F)c2)cc1)c1cnc2[nH]ncc2c1
Potency [1]: inactive
Potency [2]: 13.2 nM (active)
Potency [3]: 26.3 nM (active)
Potency [4]: inactive
Potency [5]: inactive
Z-AUC [6]: -2.19 (inactive)
Z-AUC [6, 7]: -2.73
Z-AUC ([6]; measured here: PEO4 Z-AUC): -2.28

CCc1cnn2c(NCc3ccc[n+]([O-])c3)cc(N3CCCC[C@H]3CCO)nc12
Potency [1]: 5.2 nM (active)
Potency [2]: 37.2 nM (active)
Potency [3]: 37.2 nM (active)
Potency [4]: inactive
Potency [5]: inactive
Potency [6]: 245 nM (active)
Z-AUC [6, 7]: -2.15
Z-AUC ([6]; measured here: PEO4 Z-AUC): -1.73

Cc1cnc(NC(=O)c2cc(Oc3cnc(C(=O)N(C)C)nc3)c3cc(C)oc3c2)cn1
Potency [1]: inactive
Potency [2]: inactive
Potency [3]: inactive
Potency [4]: inactive
Potency [5]: inactive
Z-AUC [6]: -1.14 (inactive)
Z-AUC [6, 7]: -0.452
Z-AUC ([6]; measured here: PEO4 Z-AUC): 0.0814

NS(=O)(=O)c1ccc(S(=O)(=O)Nc2cccc3c(Cl)c[nH]c23)cc1
Potency [1]: inactive
Potency [2]: 742 nM (active)
Potency [3]: 590 nM (active)
Potency [4]: inactive
Potency [5]: inactive
Z-AUC [6]: -0.956 (inactive)
Z-AUC [6, 7]: -0.0531
Z-AUC ([6]; measured here: PEO4 Z-AUC): -0.727

O=C(/C=C/c1ccc2ccc(C(F)(F)F)cc2n1)c1ccncc1
Potency [1]: 5230 nM (active)
Potency [2]: 2350 nM (active)
Potency [3]: 2090 nM (active)
Potency [4]: inactive
Potency [5]: inactive
Z-AUC [6]: -0.632 (inactive)
Z-AUC [6, 7]: -0.753
Z-AUC ([6]; measured here: PEO4 Z-AUC): -0.961

CC(C)n1ncnc1-c1cn2c(n1)-c1ccc(O[C@@H](C)C(N)=O)cc1OCC2
Potency [1]: inactive
Potency [2]: 934 nM (active)
Potency [3]: 934 nM (active)
Potency [4]: inactive
Potency [5]: inactive
Z-AUC [6]: -1.61 (inactive)
Z-AUC [6, 7]: -1.38
Z-AUC ([6]; measured here: PEO4 Z-AUC): -1.69

CC(C)(O)CNc1ncc(-c2ccnc(Nc3ccncc3)n2)c(CC2CC2)n1
Potency [1]: 16500 nM (active)
Potency [2]: 4170 nM (active)
Potency [3]: 3720 nM (active)
Potency [4]: inactive
Potency [5]: inactive
Z-AUC [6]: -0.109 (inactive)
Z-AUC [6, 7]: -0.212
Z-AUC ([6]; measured here: PEO4 Z-AUC): 0.228
